Screening results from PubChem.
This is a sample that favours compounds with a hit; in the whole collection about 1.2% have one here.
TSHR antagonist – blocks TSH signaling through the human TSH receptor | P16473 | TSHR-expressing cells, TSH-stimulated cAMP HTRF, 2 h; stronger effect = lower value | AID 504810 | hit rate 0.2% among 330,000 | activity change, negative = inhibition, % at 11.5 µM;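 active = activity change below a set negative limit, meaning inhibition stronger than a set level, cut at about -70% in these data; inconclusive = activity change between two set negative limits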; note: % is set by controls: 0 for no effect and ±100 for the full control effect
Target sequence (P16473 whole entry, looked up): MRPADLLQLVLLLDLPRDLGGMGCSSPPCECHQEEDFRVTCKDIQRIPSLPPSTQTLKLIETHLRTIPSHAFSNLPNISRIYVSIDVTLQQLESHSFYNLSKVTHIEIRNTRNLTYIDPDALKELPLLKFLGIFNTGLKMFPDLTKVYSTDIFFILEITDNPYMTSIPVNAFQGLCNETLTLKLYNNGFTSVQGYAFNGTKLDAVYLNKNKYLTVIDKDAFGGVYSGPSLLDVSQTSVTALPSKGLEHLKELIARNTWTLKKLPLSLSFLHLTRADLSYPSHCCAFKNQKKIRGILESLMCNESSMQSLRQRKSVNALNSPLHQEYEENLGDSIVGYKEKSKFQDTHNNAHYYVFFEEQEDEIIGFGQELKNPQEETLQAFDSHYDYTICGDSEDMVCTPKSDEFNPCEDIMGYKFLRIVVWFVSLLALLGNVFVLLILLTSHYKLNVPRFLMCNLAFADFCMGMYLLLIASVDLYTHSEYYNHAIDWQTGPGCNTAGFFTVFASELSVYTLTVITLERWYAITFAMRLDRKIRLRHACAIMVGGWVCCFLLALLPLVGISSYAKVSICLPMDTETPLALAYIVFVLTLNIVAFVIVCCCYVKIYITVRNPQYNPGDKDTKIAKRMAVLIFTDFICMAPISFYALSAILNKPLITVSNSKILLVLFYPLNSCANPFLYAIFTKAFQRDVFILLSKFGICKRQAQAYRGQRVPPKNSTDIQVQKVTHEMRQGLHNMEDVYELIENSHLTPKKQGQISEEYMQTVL
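Antagonism was scored as loss of TSH-driven cAMP in TSHR cells, stimulated with 4nM TSH (EC80) for 2 hours at 37 deg C and detected by homogeneous HTRF competition immunoassay.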
gsp ag – activates gsp, the McCune-Albright syndrome mutation | Potency, µM (titrated, usually from 76.9 µM), for inactives: at the top dose activation (cAMP increase), actives largely listed as activators | gsp mutant cells, cAMP HTRF, 30 min | hit rate 0.13% among 340,000 | AID 624287; active = well fitted activation curve with a large enough effect; inconclusive = small, poorly fitted or top-dose-only effect, or another doubt; inactive = no such curve, though single readings can be large or run the other way; cell line not stated here;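 note: phosphodiesterase inhibitor Ro 20-1724 added with compounds to block cAMP breakdown; potency is the fitted concentration of half-maximal effect; nearly all actives have a fitted effect of over 60% in size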
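Cells in DMEM/10% FBS with G418 were pretreated with compounds in DMSO plus […] (300 uM stock) for 30 min at 37C. cAMP was measured by HTRF (cAMP-d2 plus anti-cAMP antibody-K) after 30 min at room temperature.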
CCT modulator – modulators of cytosolic chaperonin (CCT/TRiC) activity | purified chaperonin ATPase assay, HTRF ADP detection, 30 min | activity change, % (no concentration beside the values), hits read low | hit rate 0.3% among 360,000; in the data active = activity change below about -30%; note: % is set by controls: 0 for no effect and ±100 for the full control effect
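TRiC (40 or 20 nM final, by batch activity) in 30 mM Tris pH 7.4, 100 mM KCl, 5 mM MgCl2, 1 mM DTT was treated with compound at 76 uM single dose, then 10 uM ATP, 30 min at 37 °C. ADP was read by HTRF Transcreener.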
gsp antag – antagonizes gsp, the McCune-Albright syndrome mutation | gsp-mutant cells, cAMP HTRF, 30 min | Potency, µM (series often up to 76.9 µM), for the others: at the top dose activity change, negative = inhibition, most hits filed as inhibitors | hit rate 0.4% among 340,000 | AID 624288; calls by dose curve; cell line not stated here;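 note: intracellular cAMP measured with PDE inhibitor Ro 20-1724 present during compound exposure; potency is the fitted concentration of half-maximal effect; % is set by controls: 0 for no effect and ±100 for the full control effect; nearly all actives have a fitted effect of over 65% in size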
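Measurement of cellular cAMP by homogeneous time-resolved fluorescence following a 30 min compound exposure at 37C. The PDE inhibitor […] was present throughout; the assay buffer was DPBS with 0.05% BSA and 0.005% Tween 20.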
uPA surface inh – blocks generation of uPA at the cell surface; cell surface uPA generation assay, qHTS; Potency, µM (series often up to 38.3 µM), for inactives: at the highest dose activity change, negative = inhibition, hits mostly inhibitors; hit rate 0.31% among 330,000; active = well fitted inhibition curve with a large enough effect; inconclusive = small, poorly fitted or top-dose-only effect; inactive = no such curve, though single readings can be large or run the other way; tested in mouse RAW 264.7 cells; note: potency is the fitted concentration of half-maximal effect; % is set by controls: 0 for no effect and ±100 for the full control effect; nearly all actives have a fitted effect of over 55% in size
MmCpn inh – inhibitors of Methanococcus maripaludis chaperonin TRiC (MmCpn) | purified Mm-Cpn ATPase, ADP Transcreener TR-FRET | Potency, µM (series often up to 76.9 µM), without a hit: at the top dose activity, negative = inhibition, hits mostly inhibitors | hit rate 0.031% among 330,000 | AID 504842; active = well fitted inhibition curve with a large enough effect; inconclusive = small, poorly fitted or top-dose-only effect; note: potency is the fitted concentration of half-maximal effect; % is set by controls: 0 for no effect and ±100 for the full control effect; nearly all actives have a fitted effect of over 80% in size
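Purified archaeal chaperonin (25 nM final) was preincubated with compound for 10 min at 37°C, then ATP (10 uM final) was added for 30 min at 37°C in Tris pH 7.4/KCl/MgCl2/DTT buffer. ADP was quantified by HTRF Transcreener TR-FRET.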
The depositor's hits bear a star; ? = inconclusive; / = no result given; [ ] = remark or other dose.

SMILES	TSHR antagonist	gsp ag	CCT modulator	gsp antag	uPA surface inh	MmCpn inh
CCCCNS(=O)(=O)c1ccc(S(=O)(=O)N2CCC3(CC2)OCCO3)cc1	33	-4%	-2	7%	5%	1%
O=C(Nc1ccc2ccccc2n1)c1ccccc1Cl	-1	6%	-3	6%	?	3%
COc1ccc(C(=O)NCCNC(C)=O)cc1S(=O)(=O)NCc1ccc(Cl)cc1	17	-10%	-1	2%	0%	0%
CCOC(=O)c1oc2ccc(S(=O)(=O)n3nc(-c4ccccc4)cc3N)cc2c1C	-22	-34%	-4	7.9µM*	?	1%
O=c1cc(N2CCN(c3ccccc3Cl)CC2)[nH]c(=O)n1Cc1ccc(F)cc1	-9	-5%[15.4 µM]	-1	15%	-8%	0%
COc1ccc(OC)c(-c2cnc(OC(C)(C)C)nc2OC(C)(C)C)c1	-6	-116%	1	5%	2.2µM*	0%
COc1ccccc1NS(=O)(=O)c1cc(C(=O)N2CCN(C/C=C/c3ccccc3)CC2)ccc1C	3	-1%	0	?	4µM*	1%
Cc1ccc(S(=O)(=O)c2ncccc2[N+](=O)[O-])cc1	2	27%	-2	-19%	4µM*	1%
CC1CC1C(=O)OCc1cc(=O)n2cc(Br)ccc2n1 (centres undefined)	1	?	0	5%	-3%	-4%
CCCc1ccc(-c2csc(NC(=O)C3=COCCO3)n2)cc1	-14	?	0	-20%	2%	-3%
O=C(Cc1ccc(Br)cc1)NCCCn1ccnc1	13	8%[15.4 µM]	-1	5%	1%	0%
Oc1ccc(/C=C/c2ccc3ccccc3n2)cc1	13	30%	-1	0%	?	-18%
CN1C(=O)/C(=C/c2ccc(OCc3ccccc3F)cc2)NC1=S	-70*	-36%	-1	4%	9%	1%
COc1ccc(-n2c(-c3ccc(Br)cc3)c[n+]3c2CCc2ccccc2-3)cc1	-16	21%	-1	2%	5µM*	2%
COc1ccc(OC)c2sc(NC(=O)CCSc3ccccc3)nc12	12	5%	1	4%	-17%	-1%
Cc1c(CCC(=O)O)c(=O)oc2c(C)c3occ(-c4ccc(Cl)cc4)c3cc12	-9	11%[15.4 µM]	-1	32µM*	-10%	2%
O=C(CC1C(=O)NCCN1C/C=C/c1ccccc1)NCCc1cnccn1 (centres undefined)	1	?	-2	9%	2%	3%
CCCCc1ccc(NC(=O)N[C@@H](CC(C)C)C(=O)O)cc1	-33	-24%	0	4%	-2%	1%
CC(=O)Nc1ccc(S[C@@H](CCN2CC[C@H](O)CCC2=O)c2ccccc2)cc1	1	6%	1	50µM*	5%	1%
O=C(NC1CC1)c1cccc(NC(=O)C2CCCC2)c1	/	/	0	10%	11%	/
CC(C)C(=O)N1CCN(c2ccc(NC(=O)COc3ccccc3[N+](=O)[O-])cc2)CC1	-23	9%	2	28µM*	-14%	-2%
COc1cc(/C=C(\C#N)c2nc3ccc(C)cc3[nH]2)cc([N+](=O)[O-])c1O	-4	-35%	1	25µM*	3%	-11%
CCC(C)n1c(C)cc(=O)n1C(C)CC (centres undefined)	/	0%	1	10%	-9%	/
O=C1N=c2ccccc2=C1c1sc(=S)n(-c2ccc(O)cc2)c1O	-5	-2%[15.4 µM]	0	3%	0%	1%
CCn1nc(NC(=O)c2ccccn2)c2cc3cc(C)ccc3nc21	-21	?	-6	35µM*	-2%	-3%
SMILES	TSHR antagonist	gsp ag	CCT modulator	gsp antag	uPA surface inh	MmCpn inh
O=C(NCCN1CCNC1=O)C1CCC(=O)N(Cc2ccccc2F)C1 (centres undefined)	15	12%[15.4 µM]	-2	11%	2%	-6%
C/C(=C1/SC(=S)N(CCC(=O)O)C1=O)c1ccc(O)cc1	-14	-17%	-38*	5%	-9%	-2%
Nc1ccc(S(=O)(=O)O)cn1	-8	33%	0	9%	0%	-2%
Cc1ccc(Sc2ccc(NC(=O)CCl)cc2)cc1C	3	-59%	0	-4%	13µM*	-2%
O=C(NCc1ccccc1F)c1cccs1	7	4%	-37*	6%	/	0%
COc1ccc(Cl)cc1NC(=O)Nc1ccccc1C(N)=O	-32	-130%	-1	-1%	3.2µM*	-2%
COc1ccccc1N1CCN(C(=O)CCC(=O)N2CCN(c3ccccc3OC)CC2)CC1	15	-20%	1	-6%	5%	-3%
O=C(NCCCn1ccnc1)c1cc(-c2cccnc2)nc2ccc(Br)cc12	-3	24%[15.4 µM]	3	-12%	-14%	-10%
CCOC(=O)c1c(C)oc2cc(Br)c(OC)cc12	-14	-28%	1	-3%	-1%	-9%
COc1ccc(C(=O)Nc2cccc(NC(=O)c3cccs3)c2)cc1	11	7%	0	-14%	-14%	4%
CCOC(=O)N1CCN(c2nc(-c3ccc(F)cc3)cs2)CC1	1	-35%	-1	32µM*	1%	0%
CCN1C(=O)[C@H]2[C@@H](c3ccc(OC)cc3)N[C@]3(CCCN(Cc4ccc(Cl)cc4)C3=O)[C@H]2C1=O	/	-61%	2	/	/	/
NC(=O)C1CCN(C(=O)CN2C(=O)c3ccccc3S2(=O)=O)CC1	10	-3%	-41*	10%	/	-1%
C=CCn1c(SCC(=O)NC2CCS(=O)(=O)C2)nnc1-c1ccc(Cl)cc1 (centres undefined)	1	-2%[15.4 µM]	-2	11%	2%	1%
CCS(=O)(=O)N1CCN(c2ccccc2)CC1	-4	27%[15.4 µM]	-40*	9%	0%	1%
Brc1cc(Br)c2ncnc(N3CCCCC3)c2c1	12	14µM*	-4	3%	-3%	-17%
Cc1csc2nc(O)c(C(=O)NC3CCCCC3)c(=O)n12	-13	19%	-1	-3%	-8%	-1%
